From PubChem
In the library only some 6.3% were active in any assay of this set; here they are far more common.
Autofluor 339 = intrinsic fluorescence of library compounds, ex339/em460 – biochemical, MLSMR library, data from DPM-DC assay, artefact control, profiling panel; compound autofluorescence, ex339/em460 nm, NADH buffer; active compounds read high; 1 = no-compound wells, NADH background; fluorescence fold increase at 10 µM; 5.5% of 65,000 active;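 active = at 10 µM, mean starting fluorescence two-fold or more over control wells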;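 also: signal is the first read of a kinetic run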
NADH enzymes = inhibition of NAD/NADH coupling enzymes, library profiling | coupled PK/LDH NADH assays, four targets | 0.02% of 65,000 active | AID 774 | IC50, µM (series often up to 10 µM);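 active = single-dose screening hits from any of four coupled enzyme assays that gave an IC50 when retested across doses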;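 also: the DPM-DC format reads NADH fluorescence rather than 340 nm absorbance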
Spn MK inh = blocks S. pneumoniae mevalonate kinase. purified MK, PK/LDH-coupled NADH absorbance 340 nm. inhibition, % at 10 µM. 0.48% of 65,000 active. AID 555;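 active = ranked among the strongest by inhibition in the single 10 µM screen, a fixed top-ranked set picked for dose follow-up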
Spn PMK inh = inhibitors of Streptococcus pneumoniae phosphomevalonate kinase. AID 539. inhibition, % at 10 µM. purified PMK, PK/LDH-coupled NADH absorbance 340 nm. 0.49% of 65,000 active;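 active = top-ranked compounds by inhibition in the single 10 µM screen, taking a fixed number of the strongest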
Abs 340nm = compound absorbs light at 340 nm | compound absorbance at 340 nm, fold over control | fold change at 10 µM | 65,000 tested, under 10 active | AID 708;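 active = at 10 µM dose, initial 340 nm absorbance at least 2 fold that of control wells; inactive = change under 2 fold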;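 also: initial absorbance extrapolated from kinetic A340 decline of NADH oxidation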
DPM-DC inhibit = S. pneumoniae DPM-DC inhibition; purified DPM-DC, PK/LDH coupled NADH fluorescence; calls only at 10 µM; 0.49% of 65,000 active; AID 556;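 active = the 320 compounds with the highest percent inhibition in the single-dose primary screen, excluding strongly autofluorescent ones, cut at about 32% in these data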;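 also: kinetic rate of NADH fluorescence loss reporting ADP formed by the decarboxylase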
Large screens that a line does not name were inactive.

O=C(CCCNS(=O)(=O)c1ccccc1)NCc1ccco1	none
COc1ccc(CN(Cc2cc3cc4c(cc3[nH]c2=O)OCO4)C(=O)NC2CCCCC2)cc1	Autofluor 339 2.5
O=c1oc2ccccc2cc1-c1cn2cccnc2n1	Autofluor 339 3.6 (not shown: DPM-DC inhibit)
COc1ccc2c(c1)C1(C)CC(C)(C)N2C(=O)N1c1ccccc1 (configuration not stated)	DPM-DC inhibit active
Cc1cc(C)n2c3c(c(C#N)c2n1)CCCC3	none
COc1cccc(NS(=O)(=O)c2ccc3[nH]cc(C(=O)NCCN4CCOCC4)c(=O)c3c2)c1	none
Cc1ccc2c(c1)c1ncnc(N3CCOCC3)c1n2C	Autofluor 339 3.8 (not shown: DPM-DC inhibit)
COc1ccccc1-c1cc(C(F)(F)F)nc(S(=O)(=O)CCCC(=O)N2CCCCC2C)n1 (configuration not stated)	Autofluor 339 3.36 (not shown: DPM-DC inhibit)
C1CCC(c2nn3c(-c4n[nH]c5c4CCC5)nnc3s2)CC1	none
Cc1c(OCc2nn[nH]n2)ccc2c(-c3ccccc3)cc(=O)oc12	none
CCc1nnc(NC(=O)CSc2nnc(-c3ccccc3NC(=O)c3ccccc3)o2)s1	Autofluor 339 2.1
O=C1CCCN1CCCNc1ccc(S(=O)(=O)N2CCCCC2)cn1	none
CC1(C)CC(=O)c2cnc(NC(=O)C3CCCC3)nc2C1	none
Cc1cccc(-c2cc3nc4c(c(N5CCC6(CC5)OCCO6)n3n2)CCCC4)c1	none
CCOc1nc(-c2ccccc2)ccc1-c1noc(-c2ccncc2)n1	Autofluor 339 3.28 (not shown: DPM-DC inhibit)
CCOC(=O)CSc1cc(=O)n(C)c2cc(Cl)ccc12	DPM-DC inhibit active
COc1ccc(-c2nc3oc4cc(OC)ccc4c(=O)c3c(=O)n2Cc2ccco2)cc1	Autofluor 339 3.85 (not shown: DPM-DC inhibit)
Cc1ccc(OCCn2c(C)c(/C=N/n3cnnc3)c3ccccc32)cc1	DPM-DC inhibit active
C=CCOc1ccc(C(=O)N(Cc2ccc(N(C)C)cc2)C2CCS(=O)(=O)C2)cc1 (configuration not stated)	none
COc1cc(C(=O)OCCN2CCOCC2)cc(OC)c1OC	none
c1ccc(-n2nnnc2SCc2cn3cccnc3n2)cc1	Autofluor 339 5.01 (not shown: DPM-DC inhibit)
CCN(CC)C(=O)C1CCCN(C/C=C/c2ccccc2)C1 (configuration not stated)	Spn MK inh 47.0
Cc1ccc2cc(CN(CCO)Cc3nnnn3Cc3ccc(F)cc3)c(=O)[nH]c2c1	none
COc1ccc(-c2cc3nc(-c4ccccc4)cc(N4CCC5(CC4)OCCO5)n3n2)cc1	Autofluor 339 4.8 (not shown: DPM-DC inhibit)
Cc1cccc(NC(=O)c2ccc(S(=O)(=O)N3CCCCC3)cc2)n1	none
Cn1c(-n2c(-c3ccco3)nc3ccccc3c2=O)nc2ccccc21	none
CCOC(=O)c1oc2nc(C)c3c(c2c1N)CC(C)(C)OC3	Autofluor 339 3.9 (not shown: DPM-DC inhibit)
CCOC(=O)c1ccccc1NC(=O)c1cn(CC)c2nc(C)ccc2c1=O	none
Cc1cccc(N2C(=O)c3cccc4c(N(C)CCO)ccc(c34)C2=O)c1	Autofluor 339 2.11 (not shown: DPM-DC inhibit)
CC1CCCCN1CCNC(=O)c1cc2c(-c3ccccc3F)nn(C)c2s1 (configuration not stated)	Autofluor 339 2.15 (not shown: DPM-DC inhibit)
CCOC(=O)CCc1c(C)c2ccc(OC(C)C(=O)OCC)c(C)c2oc1=O (configuration not stated)	Autofluor 339 3.77 (not shown: DPM-DC inhibit)
Cc1ccc2c(c1)c1c(n2CC2COC(C)(C)O2)C(=O)CCC1 (configuration not stated)	Autofluor 339 2.2 (not shown: DPM-DC inhibit)
O=C1Nc2ccccc2OC1CC(=O)N1CCN(c2cccc(C(F)(F)F)c2)CC1 (configuration not stated)	none
Cn1c(=N)c(S(=O)(=O)c2ccc(Cl)cc2)cc2c(=O)n3ccccc3nc21	none
Cc1csc(NC(=O)CSc2nnc(-c3ccncc3)o2)n1	none
CCOc1ccc2[nH]c(=O)c(CN(Cc3ccco3)C(=O)c3cccc(F)c3)cc2c1	Autofluor 339 2.85
O=c1c2ccccc2nc2c3ccccc3ncn12	Autofluor 339 2.3 (not shown: DPM-DC inhibit)
Cc1ccc(-c2nnc3ccc(SCC(=O)Nc4cc(C)on4)nn23)cc1	Autofluor 339 2.01
COc1ccc(N(Cc2cc3ccccc3[nH]c2=O)C(=O)C2CCCO2)cc1 (configuration not stated)	none
CCC(C)(C)n1nnnc1CN(Cc1cccs1)Cc1cc2cc(OC)ccc2[nH]c1=O	none
